ssDAF-12 act = S. stercoralis DAF-12 activation, primary screen; HEK293 ssDAF-12/GRIP1 lit1-tk-luc reporter, luminescence; % of 3 µM dafachronic acid response; activation, % at 6.8 µM; actives 1% (n = 370,000);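 active = activation above the mean over all tested compounds plus 3 SD, cut at about 0.9% in these data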
SMARCA2 activ = increases SMARCA2 function in MMTV reporter cells; MG213 cells, MMTV-luciferase reporter, dexamethasone, overnight; activation, % at 9.1 µM; actives 1% (n = 370,000); AID 652017; in the data active = activation above about 7.8%
hcDAF-12 act = activators of H. contortus DAF-12 nuclear receptor; HEK293 hcDAF-12 lit1-tk-luc reporter, luminescence; 0% DMSO, 100% Δ7-dafachronic acid; activation, % at 6.8 µM; actives 1.4% (n = 370,000); AID 652067;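 active = activation above the mean of all tested compounds plus 3 SD, cut at about 5.5% in these data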
DAX1 StAR inh = inhibitors of DAX1 repression of SF-1 activated StAR promoter. HEK293T StAR-luciferase reporter, SF-1/DAX-1 repression relief. inhibition, % at 6.8 µM. actives 1.1% (n = 370,000). AID 652010;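 active = inhibition above the mean over all tested compounds plus 3 SD, cut at about 3.6% in these data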;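 also: higher inhibition means more luminescence from relief of DAX-1 repression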
hgDAF-12 ag = activates the H. glycines DAF-12 receptor ligand-binding domain. HEK293 GAL4-hgDAF12 UAS-luciferase reporter, agonist luminescence; normalized to butyrate control. activation, % at 6.8 µM. actives 1.8% (n = 370,000). AID 687014;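 active = activation above a cutoff set at the mean of all screened compounds plus 3 SD, cut at about 10% in these data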
hgDAF12 ag = hgDAF-12 agonism, confirmation assay; shares compounds with hgDAF-12 ag; HEK293 GAL4-hgDAF12 luciferase reporter, agonist mode; percent of butyrate response; activation, % at 6.8 µM; actives 80% (n = 3,300); AID 743050;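 active = mean activation over triplicate wells above the hit cutoff derived from the earlier primary screen, cut at about 11% in these data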
LXR ag 2 = LXR-beta agonism as DAF-12 counter-screen. shares compounds with hgDAF-12 ag. AID 743051. activation, % at 6.8 µM. 3,300 tested, under 10 active. HEK293 Gal4-LXR luciferase reporter, 24 h;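 active = mean activation of the triplicate above a set limit carried over from the primary screen, none filed active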
Target sequence (P55055 whole entry, looked up, the tested form may be a part): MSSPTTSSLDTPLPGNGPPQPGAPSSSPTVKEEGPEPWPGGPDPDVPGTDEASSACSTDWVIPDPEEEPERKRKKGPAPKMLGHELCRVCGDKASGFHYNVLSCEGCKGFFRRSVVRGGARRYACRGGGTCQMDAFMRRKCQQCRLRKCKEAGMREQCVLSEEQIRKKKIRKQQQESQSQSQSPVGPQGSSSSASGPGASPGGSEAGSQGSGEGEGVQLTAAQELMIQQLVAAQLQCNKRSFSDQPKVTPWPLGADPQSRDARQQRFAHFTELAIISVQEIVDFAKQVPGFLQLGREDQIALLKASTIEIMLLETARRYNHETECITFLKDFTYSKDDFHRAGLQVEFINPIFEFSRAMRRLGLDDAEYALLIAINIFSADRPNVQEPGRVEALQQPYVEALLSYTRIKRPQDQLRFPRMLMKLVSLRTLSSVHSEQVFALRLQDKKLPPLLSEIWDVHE
A number is an active result; - = inactive; . = not tested or not shown; ! = repeats disagree. This is a sample that favours compounds with a hit; in the whole collection about 4.2% have one here.

SMILES	ssDAF-12 act	SMARCA2 activ	hcDAF-12 act	DAX1 StAR inh	hgDAF-12 ag	hgDAF12 ag	LXR ag 2
CCc1ccccc1C1C(=O)c2ccccc2C1=O	-	-	-	-	-	.	.
CN(C)C=NC(=O)c1cc(C(=O)c2ccc(C(C)(C)C)cc2)c[nH]1	-	-	-	4.4	14.0	15.6	-
Cc1ccc(/C=C/C(=O)N2CCCC(C)C2)cc1 (stereo unspecified)	1.2	-	-	4.4	15	14	-
Cc1cc(C)c(O)c(-c2cc(C(=O)Nc3cccnc3)[nH]n2)c1	-	-	-	-	-	.	.
Cc1ccc(CN2CCCCC(NC(=O)Nc3ccccc3-c3ccccc3)C2=O)cc1 (stereo unspecified)	-	-	-	-	-	.	.
CCNC(=O)N(C)[C@H]1C[C@H]2c3[nH]c4c(-c5ccccc5)cccc4c3CCN2C(=O)[C@H]1[C@H](C)O	-	-	-	-	-	.	.
Cc1scc(C(=O)N/N=C/c2ccsc2)c1C	1.1	-	-	-	18	17	-
COc1ccc(C2CC(=O)C(c3ccc(C#N)cc3)=CN2Cc2ccccc2)cc1 (stereo unspecified)	-	-	-	-	-	.	.
Brc1ccc(-c2nnc(-c3ccco3)o2)cc1	-	-	-	-	-	.	.
COc1ccccc1-c1cc(C(=O)N2CCOCC2)no1	-	-	-	-	17	12	-
O=C1c2cccn2CC2Cc3ccccc3N12 (stereo unspecified)	-	.	6.5	.	14.6	16.9	-
Cc1ccc(Nc2n[nH]c(=S)s2)cc1C	-	-	-	3.8	18	11	-
CC(C)N1CCc2c(-c3nc4ccccc4s3)csc2C1	-	.	-	.	-	.	.
COc1ccc2[nH]c3c(c2c1)CCN[C@]31C(=O)N(c2ccccc2)c2ccccc21	-	-	-	-	-	.	.
O=C(NCCc1ccccc1)c1cc(-c2ccco2)on1	-	-	5.6	-	46	53	-
C=CCn1c(COc2ccc(Cl)cc2)nnc1SCC(=O)c1ccc(-c2ccccc2)cc1	-	-	-	-	-	.	.
O=[N+]([O-])c1cccnc1NCCNc1ncc(C(F)(F)F)cc1Cl	-	-	-	-	14	15	-
O=C(C1CCCN(S(=O)(=O)c2ccccc2F)C1)N1CCN(Cc2ccccc2)CC1 (stereo unspecified)	-	-	-	-	-	.	.
Cc1cc(O)cc(=O)n1-c1cc(Cl)cc(Cl)c1	-	-	-	-	-	.	.
CCCC(=O)Nc1nc2ccc(OCC)cc2s1	-	-	-	-	17	15	-
O=C(/C=C(\Nc1cccc(Cl)c1F)c1ccccc1)c1ccccc1	-	-	-	-	-	.	.
CCOC(=O)CN1C(=O)S/C(=C\c2ccc(-c3ccc(C(=O)O)c(Cl)c3)o2)C1=O	-	-	-	-	-	.	.
CCOC(=O)C1=C(C)N=c2sc(=Cc3ccc(OCC(=O)O)cc3)c(=O)n2C1c1ccc(Cl)cc1 (stereo unspecified)	-	-	-	-	-	.	.
Cc1nnc(SCC(=O)Nc2ccc(-c3nc4ccccc4s3)cc2)s1	-	-	6.0	-	19.8	19.7	-
C[C@H]1COc2c3ccccc3nn21	-	-	-	-	-	.	.
SMILES	ssDAF-12 act	SMARCA2 activ	hcDAF-12 act	DAX1 StAR inh	hgDAF-12 ag	hgDAF12 ag	LXR ag 2
COc1cccc(-c2noc(-c3cccnc3)n2)c1	-	-	-	-	14	15	-
CN(C(=O)c1cccc(NC(=O)c2ccco2)c1)c1ccccc1	-	-	-	-	-	.	.
COC(=O)c1ccc(/C=C/c2nc3ccccc3c(=O)[nH]2)cc1	-	-	-	-	-	.	.
Cc1cccc(S(=O)(=O)Nc2ccc(-c3nc4ccc(C)cc4s3)cc2)c1	-	-	-	4.2	22.5	21.1	-
Cc1ccc2nc(-c3ccc(NS(=O)(=O)c4c(C)n(C)c(=O)n(C)c4=O)cc3)sc2c1	-	-	-	-	19.9	16.9	-
CC(=O)Oc1c(Cl)cc(Cl)cc1/C=C/c1ccc2ccccc2n1	-	-	-	-	-	.	.
O=C(Nc1ccc2c(c1)CCC2)Nc1ccc2c(c1)OCO2	-	-	-	-	14	14	-
CCn1ccc(C(=O)Nc2cccc(Cl)c2)n1	-	-	-	-	15	-	-
COc1ccc(C(=O)NNC2=C(C(=O)C(F)(F)F)CCC2)cc1	-	-	-	-	-	.	.
COc1ccc(NC(=O)c2cc3ccc(O)cc3o/c2=N\O)cc1	-	-	5.7	-	17.7	15.0	-
C/C(=N\NC(=O)c1ccccc1)c1ccc(NC(=O)c2cccs2)cc1	-	-	-	-	-	.	.
COc1ccc(-c2cc3ccc(O)cc3oc2=O)cc1	-	-	-	-	13.6	13.6	-
COc1cc(OC)cc(OC(=O)C2CCN(C3=NS(=O)(=O)c4ccccc43)CC2)c1	-	-	-	-	-	.	.
Nc1ccccc1NC1=CC(=O)CC(c2ccco2)C1 (stereo unspecified)	-	7.9	-	-	13	-	-
Cc1noc(C)c1S(=O)(=O)N1CCCc2nc(-c3ccc(Br)cc3)ccc21	-	-	-	-	-	.	.
COc1ccc(-c2csc(N=C(N)N)n2)cc1	-	-	-	-	16	11	-
c1cnc(SCCOc2ccc3c(c2)CCC3)nc1	-	-	-	3.7	15.2	17.2	-
O=C(OC12CCCN(C1)/C(=C/c1ccccc1)C2)c1ccc(Cl)cc1 (stereo unspecified)	-	-	-	-	-	.	.
CCC(=O)NCC[C@@H]1CCc2ccc3c(c21)CCO3	-	-	-	-	-	.	.
CN(C)c1cccc(/C=C2\CC3(OC(=O)c4ccccc4)CCCN2C3)c1 (stereo unspecified)	-	-	-	-	22	-	-
O=C(NCCc1nc2ccccc2n1CCOc1cc(F)ccc1F)C1CCCCC1	-	.	-	.	-	.	.
COc1cc(/C=N/OCC(=O)Nc2cc(C)cc(C)c2)ccc1OCc1ccc(Cl)cc1	-	-	-	-	16	-	-
Cc1ccc(N2CCN(C(=O)c3cn(CC4CCCCC4)nn3)C(C)C2)cc1 (stereo unspecified)	1.0	-	-	4.3	15	13	-
O=C(Nc1ccc(Cl)cn1)c1cccc(F)c1	-	-	-	-	17.2	16.8	-
Fc1ccccc1NC(=S)N/N=C/c1ccccc1Br	-	-	-	4.3	16	12	-
O=[N+]([O-])c1ccc(S(=O)(=O)NN=Cc2ccc3c(c2)OCO3)cc1	-	-	-	-	-	.	.
Cn1cc(C2N3CC4(C)CN2CC(C)(C3)C4=O)c2ccccc21 (stereo unspecified)	-	-	-	-	16	-	-

Source: PubChem (The Scripps Research Institute Molecular Screening Center)
